Test [1] is described as follows: NCI Yeast Anticancer Drug Screen. Data for the rad50 strain (AID 155).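 Further: 0% = growth of vehicle-only cultures of the same strain.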 To be noted: S. cerevisiae rad50 strain growth inhibition; at 50.0 µM; active compounds read high. In a few lines: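 DNA repair mutant yeast, compound exposure, growth read-out; inhibition is taken relative to vehicle.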
A short description of test [2]: NCI Yeast Anticancer Drug Screen. Data for the mec2-1 strain (AID 157). To be noted: S. cerevisiae mec2-1 strain, at 50.0 µM, active compounds read high. In a few lines:
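Each compound was tested on mec2-1 yeast, a strain altered in DNA damage repair or cell cycle control. Growth inhibition is reported relative to vehicle.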

Test [3] is described as follows: NCI Yeast Anticancer Drug Screen. Data for the sgs1 mgt1 strain (AID 161).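 Further: 0% = growth of cultures given vehicle only.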 As to conditions: S. cerevisiae sgs1 mgt1 strain, at 50.0 µM, active compounds read high. In a few lines:
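Read-out: growth inhibition vs vehicle controls. Cells: mutant yeast strain deficient in DNA damage repair.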

Test [4] is described as follows: NCI Yeast Anticancer Drug Screen. Data for the cln2 rad14 strain (AID 165).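 Further: 0% = growth equal to vehicle treated cultures.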 To be noted: S. cerevisiae cln2 rad14 strain, at 50.0 µM, active compounds read high. In a few lines:
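Test compounds were added to cln2 rad14 yeast cultures; inhibition of growth was then determined by comparison with vehicle treatment.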

The nature of test [5]: NCI Yeast Anticancer Drug Screen. Data for the bub3 strain (AID 167). As to conditions: S. cerevisiae bub3 mutant strain, at 50.0 µM, active compounds read high. In a few lines:
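In this screen, a yeast mutant lacking normal mitotic checkpoint function is challenged with compound. Relative growth versus vehicle gives the inhibition value.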

The nature of test [6]: NCI Yeast Anticancer Drug Screen. Data for the mlh1 rad18 strain (AID 175). To be noted: S. cerevisiae mlh1 rad18 strain growth inhibition; at 50.0 µM; active compounds read high. Summed up: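 Inhibition values reflect reduced growth of mutant yeast versus vehicle-treated controls following compound exposure; the mutations affect DNA damage repair.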

Data on 18 molecules can be found in PubChem BioAssay (NCI).

SMILES strings stand for the structures. The panel holds about 79,000 compounds, 15% with a hit somewhere; the sample as a whole holds those more often. A number with no mark means an inactive call. Active and inactive are the calls of the source. No stated cut-off is given here; in the data, active means growth inhibition above about 70%; inactive means the rest.

Turning to `COc1cccc(NC(=O)C(=O)C2C=CCS2(=O)=O)c1` (stereo not drawn), the growth inhibition was 0.4% in test [1]; -0.65% in test [2]; -31.4% in test [3]; -6.6% in test [4]; -28.3% in test [5]; -13% in test [6].

Consider `O=C(O)CCSc1ccc([N+](=O)[O-])cc1`, for which the growth inhibition is -7.3% in test [1]; -18.6% in test [2]; -4.75% in test [3]; -44.1% in test [4]; -11.5% in test [5]; 52.6% in test [6].

For the molecule `NC(=O)NOCC(N)C(=O)O` (stereo not drawn), the growth inhibition in test [1] is -7.2%; in test [2], 1.8%; in test [3] it was 1.15%; in test [4], -41.3%; in test [5] it was 5.35%; in test [6], -2.9%.

Turning to `C[C@H](N)C(=O)/C=C/c1ccccc1`, the growth inhibition in test [1] was -18.8%; in test [2], -30.6%; in test [3] it was -6.05%; in test [4], 14.9%; in test [5], 8.8%; in test [6], -8.5%.

Regarding `O=C1CC(=O)N(CCc2ccccc2)S(=O)(=O)N1CCc1ccccc1`, the growth inhibition in test [1] is -8.9%; in test [2], -21.4%; in test [3] it was -14.2%; in test [4], 30.4%; in test [5] it was -15.2%; in test [6], -32.8%.

For the molecule `Cc1nc(CCCCCCCC(=O)O)ccc1O`, the growth inhibition is 6.25% in test [1]; 7.25% in test [2]; -10.6% in test [3]; -9.35% in test [4]; 0.85% in test [5]; 7.3% in test [6].

Take `Nc1ccc(CCCCc2ccc(Cl)cc2Cl)cc1`: the growth inhibition was 98.2% (active) in test [1]; 98.2% (active) in test [2]; 98.5% (active) in test [3]; 98.1% (active) in test [4]; 98% (active) in test [5]; 98% (active) in test [6].

As for `O=C1CCCCc2ccccc21`, the growth inhibition in test [1] was -39.1%; in test [2] it was -57.4%; in test [3], -7.95%; in test [4] it was -7%; in test [5] it was -25.1%; in test [6], -8.25%.

For the molecule `Nc1cccc(/C=C/c2cccc([N+](=O)[O-])c2)c1`, the growth inhibition was 18.2% in test [1]; 37.5% in test [2]; 12.8% in test [3]; 4% in test [4]; 60.3% in test [5]; 30.2% in test [6].

As for `CCCCCCCC(=O)Oc1ccccc1`, the growth inhibition in test [1] is 14.1%; in test [2], -10.5%; in test [3], -0.75%; in test [4], -10%; in test [5], -2.3%; in test [6], -1.2%.

As for `COC(=O)c1ccc(NC(C)=O)c([N+](=O)[O-])c1`, the growth inhibition in test [1] is 3.35%; in test [2] it was -7.7%; in test [3], -11.4%; in test [4] it was -21.9%; in test [5], -26.1%; in test [6] it was 16.4%.

Consider `OC1OCC(COc2ccc(Cl)cc2)OC1O` (stereo not drawn), for which the growth inhibition in test [1] was -17.6%; in test [2], -9.05%; in test [3] it was -12.2%; in test [4], 1.25%; in test [5], -36.7%; in test [6], 18.9%.

`CC(=O)c1cc(Cl)ccc1OCC(O)CNc1ccc(Cl)cc1C(=O)c1ccccc1` (stereo not drawn): the growth inhibition in test [1] was 17.6%; in test [2] it was 37.6%; in test [3], 10.3%; in test [4] it was 34%; in test [5] it was -3.85%; in test [6], 7.15%.

`O=C(/C=C/c1ccco1)c1ccc(O)c(C(=O)O)c1`: the growth inhibition in test [1] is -7.8%; in test [2], -1.25%; in test [3], -1%; in test [4], -39.5%; in test [5], -26.6%; in test [6] it was -2.9%.

Turning to `O=C1NC2(CCCC2)C(=O)NC12CCCC2`, the growth inhibition in test [1] was -21.1%; in test [2], -22.1%; in test [3], -1.45%; in test [4], -13.2%; in test [5], -26.2%; in test [6], 1.35%.

Consider `CN(C)CCNC(=O)c1cccc2[nH]c(-c3ccncc3)nc12`, for which the growth inhibition in test [1] is 5.9%; in test [2], -16.2%; in test [3], -37.4%; in test [4] it was -19.9%; in test [5], -48%; in test [6] it was -89.1%.

For the molecule `COc1ccc2c(c1)CCC1=C2CC2C(=O)C1(C)CCC2(C)OC(C)=O` (stereo not drawn), the growth inhibition in test [1] is -4.35%; in test [2] it was -11.1%; in test [3], -1.3%; in test [4], -40.5%; in test [5], 10.1%; in test [6], -14.2%.

For `COC1=C(OC)CCC(/C(C#N)=C/c2ccc(OC)c(OC)c2)=C1`, the growth inhibition in test [1] is 18.8%; in test [2] it was -3.45%; in test [3], -10%; in test [4], -11.8%; in test [5] it was -0.9%; in test [6] it was 25.4%.
